Reference: PMC4081100, “A DNA-binding-site landscape and regulatory network analysis for NAC transcription factors in Arabidopsis thaliana”

Biological target: T1, GST-NST2(1-184) (Arabidopsis thaliana, UniProt Q9M274 1-184)
T1 sequence: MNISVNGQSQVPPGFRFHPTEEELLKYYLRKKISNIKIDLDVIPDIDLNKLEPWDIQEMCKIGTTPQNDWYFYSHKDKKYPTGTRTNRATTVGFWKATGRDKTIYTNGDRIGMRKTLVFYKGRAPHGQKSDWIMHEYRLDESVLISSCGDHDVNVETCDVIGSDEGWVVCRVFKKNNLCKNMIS
Assay: universal protein binding microarray (PBM); transcription factors of Arabidopsis thaliana; high values mean tight binding
Conditions: protein: recombinant; tags: GST; chain copies: 2; dsDNA, one strand shown
How it was run: (§1)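 Binding is expressed as the normalised enrichment score (E-score). Proteins carrying a GST tag, whether NAC-domain, full-length or DNA-binding-domain forms, were induced in cells, and zinc acetate was added for zinc-finger proteins. After purification on glutathione–Sepharose 4B and quantification by A280 or anti-GST western blot, each was applied in duplicate at 200 to 500 nM final to custom all-10-mer Agilent 4 × 180K arrays made double-stranded by primer extension. Gapped and ungapped 8-mers were scored.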

| Sequence | binding signal [E-score] |
| --- | --- |
| AAAAAGTC | 0.122 |
| AGGGTAAT | 0.0716 |
| ATTTTGAC | 0.0826 |
| ATTGACTG | 0.0623 |
| AGTCAACG | 0.114 |
| AGGGAAAT | 0.0566 |
| AGGAAACT | 0.125 |
| GTCAATAA | 0.118 |

Biological target: T2, GST-NTL8 NAC domain (Arabidopsis thaliana, UniProt Q9XIN7 14-156)
T2 sequence: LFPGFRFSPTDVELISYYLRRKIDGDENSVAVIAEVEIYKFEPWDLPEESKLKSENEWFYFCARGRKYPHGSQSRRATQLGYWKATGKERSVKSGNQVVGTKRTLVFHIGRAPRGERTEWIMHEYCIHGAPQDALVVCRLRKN
Assay: as above
Conditions: protein: recombinant; tags: GST; chain copies: 2; dsDNA, one strand shown
How it was run: as §1

| Sequence | binding signal [E-score] |
| --- | --- |
| AGTCAAAG | 0.0881 |
| ATTCCCTC | 0.421 |
| AATTGACC | 0.0822 |
| AAAAAGTC | 0.0525 |
| AAGGTCAG | 0.0579 |
| AGAGGTAA | 0.427 |
| AGGGTAAT | 0.441 |
| GAAGTCAA | 0.0673 |
| ATTGACTG | 0.0613 |
| AGGGAAAT | 0.406 |
| AGGAAACT | 0.426 |
| AGAAAGTC | 0.0673 |
| GACCGGAA | 0.0847 |

Biological target: T3, GST-VND3 NAC domain (Arabidopsis thaliana, UniProt Q9FH59 12-162)
T3 sequence: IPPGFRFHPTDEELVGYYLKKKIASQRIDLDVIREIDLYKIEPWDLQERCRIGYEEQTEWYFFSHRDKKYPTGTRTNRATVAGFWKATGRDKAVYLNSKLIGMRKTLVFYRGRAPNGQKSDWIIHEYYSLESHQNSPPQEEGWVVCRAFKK
Assay: as above
Conditions: protein: recombinant; tags: GST; chain copies: 2; dsDNA, one strand shown
How it was run: as §1

| Sequence | binding signal [E-score] |
| --- | --- |
| CATTTGAC | 0.105 |
| AATTGACC | 0.115 |
| ATGTTGAC | 0.0635 |
| AAAAAGTC | 0.0942 |
| AAGGTCAG | 0.0582 |
| TAGTCAAA | 0.105 |
| AGAGGTAA | 0.0836 |
| AGGGTAAT | 0.121 |
| AATTTGAC | 0.0556 |
| TTAGTCAA | 0.11 |
| ATTTTGAC | 0.101 |
| TAGGTCAA | 0.0723 |
| ATAAGTCA | 0.105 |
| GGTCATAC | 0.115 |
| AGTCAACG | 0.115 |
| AGGGAAAT | 0.0592 |
| AGAAAGTC | 0.0756 |
| ATTAGTCA | 0.135 |
| TATGGTCA | 0.0521 |
| CATTGACG | 0.08 |
| TAGTCAGA | 0.065 |

Biological target: T4, GST-VND7 NAC domain (Arabidopsis thaliana, UniProt Q9C8W9 9-158)
T4 sequence: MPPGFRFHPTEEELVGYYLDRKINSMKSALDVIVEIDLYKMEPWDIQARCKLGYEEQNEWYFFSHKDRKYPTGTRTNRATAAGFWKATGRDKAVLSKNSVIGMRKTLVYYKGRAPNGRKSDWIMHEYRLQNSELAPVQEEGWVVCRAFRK
Assay: as above
Conditions: protein: recombinant; tags: GST; chain copies: 2; dsDNA, one strand shown
How it was run: as §1

| Sequence | binding signal [E-score] |
| --- | --- |
| AGTCAAAT | 0.152 |
| AGTCTGAC | 0.0919 |
| AGTCAAAG | 0.0935 |
| ATTCCCTC | 0.0536 |
| AGCTTGAC | 0.099 |
| AGTCTTTG | 0.125 |
| GAAGTCAA | 0.0707 |
| ATTGACTG | 0.05 |
| AGGAAACT | 0.131 |
| AAGTTGAC | 0.0703 |
| AGGTCAGC | 0.078 |
| GACCGGAA | 0.0568 |
| GTCAATAA | 0.112 |

Biological target: GST-WRKY1(266-371) (Arabidopsis thaliana, UniProt Q9SI37 266-371)
Sequence (Q9SI37 266-371): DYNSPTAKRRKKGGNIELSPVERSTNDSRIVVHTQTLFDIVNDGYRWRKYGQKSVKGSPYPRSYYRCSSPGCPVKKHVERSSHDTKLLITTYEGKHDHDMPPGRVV
Assay: as above
Conditions: protein: recombinant; tags: GST; dsDNA, one strand shown
How it was run: as §1

| Sequence | binding signal [E-score] |
| --- | --- |
| AGTCAAAT | 0.476 |
| AGTCTGAC | 0.422 |
| CATTTGAC | 0.462 |
| AGTCAAAG | 0.486 |
| AATTGACC | 0.47 |
| ATGTTGAC | 0.474 |
| AAAAAGTC | 0.426 |
| AAGGTCAG | 0.425 |
| CAGGTCAG | 0.418 |
| AGCTTGAC | 0.447 |
| AGTCTTTG | 0.424 |
| TAGTCAAA | 0.477 |
| GCTTTGAC | 0.466 |
| AATTTGAC | 0.451 |
| TTAGTCAA | 0.481 |
| ATTTTGAC | 0.461 |
| GAAGTCAA | 0.482 |

| Sequence | binding signal [E-score] |
| --- | --- |
| TAGGTCAA | 0.482 |
| ATAAGTCA | 0.443 |
| GGTCATAC | 0.421 |
| ATTGACTG | 0.465 |
| AGTCAACG | 0.494 |
| AAGTTGAC | 0.476 |
| CCGGTCAG | 0.44 |
| AGGTCAGC | 0.451 |
| AGAAAGTC | 0.407 |
| ATTAGTCA | 0.404 |
| TATGGTCA | 0.428 |
| GCCGGTCA | 0.459 |
| CATTGACG | 0.411 |
| GACCGGAA | 0.404 |
| GTCAATAA | 0.457 |
| TAGTCAGA | 0.428 |
